Compounds without any hit were thinned out: in the full panel of roughly 79,000, 15% have a hit. Values without a mark were called inactive. The source made the active and inactive calls. Rule as the data show it: active = growth inhibition above about 70%; inactive = the rest.
Columns and labels:
[1] = NCI Yeast Anticancer Drug Screen. Data for the rad50 strain (AID 155);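 also: 0% = growth of vehicle-only cultures of the same strain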; details: S. cerevisiae rad50 strain growth inhibition; at 50.0 µM; active compounds read high
Outline: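 Growth of the mutant yeast was measured after compound exposure and referenced to vehicle-treated cultures.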

[2] = NCI Yeast Anticancer Drug Screen. Data for the mec2-1 strain (AID 157); details: S. cerevisiae mec2-1 strain, at 50.0 µM, active compounds read high
Outline: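 mec2-1 yeast strain, carrying an alteration in DNA damage repair or cell cycle control, was exposed to compounds; growth inhibition was measured relative to vehicle-treated controls.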

[3] = NCI Yeast Anticancer Drug Screen. Data for the sgs1 mgt1 strain (AID 161);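 also: 0% = growth of cultures given vehicle only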; details: S. cerevisiae sgs1 mgt1 strain, at 50.0 µM, active compounds read high
Outline: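 Percent growth inhibition was derived by comparing compound-exposed mutant yeast with vehicle-exposed cultures. The strain carries alterations in DNA damage repair.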

[4] = NCI Yeast Anticancer Drug Screen. Data for the cln2 rad14 strain (AID 165);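 also: 0% = growth equal to vehicle treated cultures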; details: S. cerevisiae cln2 rad14 strain, at 50.0 µM, active compounds read high
Outline: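 Yeast carrying cln2 and rad14 alterations (cell cycle control and DNA damage repair) were exposed to compounds. Growth inhibition was measured against vehicle-treated controls.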

[5] = NCI Yeast Anticancer Drug Screen. Data for the bub3 strain (AID 167); details: S. cerevisiae bub3 mutant strain, at 50.0 µM, active compounds read high
Outline: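 Whole-cell yeast assay. The mutant strain was incubated with compounds, and growth inhibition was determined by comparison with vehicle-treated cells.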

[6] = NCI Yeast Anticancer Drug Screen. Data for the mlh1 rad18 strain (AID 175); details: S. cerevisiae mlh1 rad18 strain growth inhibition; at 50.0 µM; active compounds read high
Outline: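 Growth inhibition of the yeast strain was measured after compound exposure and expressed relative to vehicle-treated controls. The strain carries defined defects in DNA damage repair.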

SMILES	growth inhibition [1]	growth inhibition [2]	growth inhibition [3]	growth inhibition [4]	growth inhibition [5]	growth inhibition [6]
SCCNCc1ccco1	-31.4%	-68.5%	-15.9%	20.6%	-32.6%	4.9%
CN(C)CCOC(=O)c1ccc(N)cc1	-6.35%	1.6%	-31.8%	-19.6%	23.1%	-8.35%
CC(=O)N1c2ccccc2C23CCN4CC5=CCOC(O)C(C5CC42)C13 (configuration not stated)	-20.1%	-21.4%	-18.6%	-6.55%	-13.9%	-62.4%
CCC(CC)C(=O)O	-11.2%	-3.5%	-34.4%	-22.5%	7.85%	-34.8%
Oc1c(Cl)cc(Cl)cc1C=Nc1cc(C(F)(F)F)ccc1N1CCc2ccccc2C1	53.5%	0.25%	50%	14.4%	42.8%	39.6%
CNc1ccccc1C	37.6%	-15.4%	-8.1%	-82.1%	18.9%	23%
O=C(O)CCc1ccc([N+](=O)[O-])cc1Cl	5.8%	4.95%	7.3%	-24.6%	-17.4%	-0.4%
O=C(Nc1cccc(O)c1)c1ccc([N+](=O)[O-])cc1	1.5%	18.6%	14.4%	-15.3%	19.7%	23.4%
COc1ccccc1OCC(=O)O	23.6%	0.2%	-17.8%	-24.9%	-11.9%	23.2%
CCCCCCCC/C=C\CCCCCCCC(=O)OC(C)CC(=O)N(C)C (configuration not stated)	-18.1%	-23.4%	10.6%	-6.55%	-11.6%	3.95%
C=C(C)C(C)(C)n1[nH]c(=O)n(-c2ccccc2)c1=O	13.2%	-0.05%	-0.3%	-23.1%	-13.4%	0%
N#Cc1ccc(OC(=O)Nc2cccc(Cl)c2Cl)cc1	-3.7%	-25.4%	2.95%	15.7%	0.55%	-9.45%
CNC(=O)OCc1c(C)oc(-c2ccc(Cl)c(Cl)c2)c1COC(=O)NC	47.5%	-7.15%	34.5%	24.1%	12.3%	14.4%
CC1=CC(=C(C#N)C#N)c2ccccc2N1C	1.1%	4.35%	-8.8%	3.75%	14.6%	1.85%
COc1c(C=O)c2c(c(OC)c1OC)-c1ccc(OC)c(=O)cc1[C@@H](NC(C)=O)CC2	12.5%	-9.6%	-0.25%	7.15%	2.9%	-0.95%
CCC(C)CCOC(=O)c1ccc(N=Cc2ccc(C=Nc3ccc(C(=O)OCCC(C)CC)cc3)cc2)cc1 (configuration not stated)	-20.5%	2.7%	30%	11.6%	43.4%	29.9%
Clc1ccc(-c2onc3ccc(Br)cc23)cc1	-6.65%	-12.3%	-1.15%	-17.9%	-0.75%	8.5%
O=C1CCc2nc(=O)c3c4ccccc4ccc3n21	3.95%	1.55%	-5.35%	-36.5%	-3.95%	-0.2%
CN(CC(N)=O)C(=O)c1cnc2ccccc2c1	9.65%	18.6%	-1.05%	8.05%	14.1%	0.4%
CC(=O)N1CCN(c2ccccc2Cl)CC1	-10%	-17.2%	-18.4%	-3.45%	-10.6%	-22.7%
NC(=O)C(Cc1ccc(O)cc1)NC(=O)c1ccccc1 (configuration not stated)	-8.8%	-16.6%	-0.1%	1.85%	22.1%	-14.2%

SMILES	growth inhibition [1]	growth inhibition [2]	growth inhibition [3]	growth inhibition [4]	growth inhibition [5]	growth inhibition [6]
CCOc1nc2c(c(=O)n(C)c(=O)n2C)n1C	26.9%	-7.55%	-6.25%	8%	7.65%	20.9%
CC1(C)CCCCCCC2CC2CCCCCC(C)(C)C1=O (configuration not stated)	1%	-6.15%	-4.8%	7.8%	-11.5%	24.1%
CN(C)c1ccc(SSc2ccc(N(C)C)cc2)cc1	-6.9%	-20.6%	3.2%	-3.9%	6.55%	1.25%
C=C1N(C)c2ccccc2C1(C)C	22.7%	10.2%	-12.2%	29.4%	6.2%	17.3%
CCc1n[nH]c(=O)n1N1C(=O)C2CCCCC2C1=O (configuration not stated)	16.1%	-20.5%	35.1%	6.5%	3.2%	-25.9%
O=NN(CCF)C(=O)N[C@H]1CCCC[C@H]1O	-15.7%	-19.1%	-27.1%	2.75%	-15.9%	1.45%
OC1COCOC1C(O)C1OCOCC1O (configuration not stated)	3%	9.8%	7.85%	4.3%	-6.15%	1.75%
O=c1oc2c(ccc3ccccc32)c(O)c1-c1cccc2ccccc12	99.2% (active)	99.5% (active)	99.5% (active)	99% (active)	97.7% (active)	99.3% (active)
CSc1ncnc2ncn(C)c12	11.9%	-2.6%	4.4%	-9.95%	3.25%	1.75%
CCn1c2ccccc2c2ccc(N=Nc3ccccc3)cc21	36.8%	12.6%	19.2%	-1.75%	22.8%	17.8%
COC(C)(C)C(Br)C(=O)OCC(=O)c1ccc(Br)cc1 (configuration not stated)	25.9%	-0.3%	11%	20.6%	0.8%	13.3%
Cc1ccc(S(=O)(=O)CO)cc1	0.5%	-3.2%	14.3%	-51.5%	-27.9%	11%
CN(C)C(=O)/N=C1\SC(=Nc2ccccc2)C(=Nc2ccccc2)N1c1ccc([N+](=O)[O-])cc1	-1.65%	5.5%	-1.7%	27.2%	16.4%	-12.3%
COC(=O)CCC(=O)CC(=O)C(=O)Nc1c(Cl)cc([N+](=O)[O-])cc1Cl	11.4%	-17.1%	0.5%	24.1%	-4.5%	3.8%
C1=CCOCOC1	-2.35%	-24.4%	-2.35%	-8%	-8.95%	-38.1%
COc1ccc2nc3c([N+](=O)[O-])ccc(NCCCN(C)C)c3c(NCCCN(C)C)c2c1	-5.15%	9.3%	11.7%	38.3%	-28.4%	-1.6%
CCOC(=O)c1ccc(C(=O)OCC)n1-c1cc2cc(c1)CSCc1cc(cc(-n3c(C(=O)OCC)ccc3C(=O)OCC)c1)CSC2	-26.2%	-30.1%	-20.9%	16.6%	-13.8%	-5.15%
O=S(=O)(c1ccc(O)c(Cl)c1)c1ccc(O)c(Cl)c1	32.8%	37.5%	16.1%	36.7%	47.2%	31.1%
Cc1cc(C(C)(C)C)cc(C)c1[N+](=O)[O-]	18.7%	-7.55%	-17.9%	8.2%	-7.1%	7.25%
O=C1C(=Cc2cccc(O)c2)N=C(c2ccccc2)N1n1c(-c2ccccc2)nc2ccccc2c1=O	-14.3%	5.15%	25.8%	14.7%	-1.75%	11.9%
Oc1[nH]c2ccccc2c1N=NC(=S)Nc1ccccc1Cl	-8.2%	-2.3%	46.5%	36.2%	21.8%	26.2%
